Bioassay records deposited in PubChem BioAssay by several laboratories.
CSC inhib – blocks cancer stem cells; inhibition, % at 7.5 µM; cancer stem cell-like cells viability, luminescence; 300,000 tested, 1.1% active; AID 2717; in the data active means inhibition above about 75%; inconclusive means no clear call, values can overlap the other calls; tested in HMLE shEcad cells
ALR H2O2 inh – inhibitors of human sulfhydryl oxidase ALR. P55789. AID 485317. inhibition, % (no concentration beside the values). 290,000 tested, 3.8% active. purified ALR, DTT oxidation, H2O2 HRP-luminol luminescence;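 active means mean replicate inhibition above about 79%, with every replicate also reaching it, limit read from the data; inconclusive means only one of the two criteria met; inactive means mean below limit and not every replicate reaching it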
Target sequence (P55789 whole entry, looked up): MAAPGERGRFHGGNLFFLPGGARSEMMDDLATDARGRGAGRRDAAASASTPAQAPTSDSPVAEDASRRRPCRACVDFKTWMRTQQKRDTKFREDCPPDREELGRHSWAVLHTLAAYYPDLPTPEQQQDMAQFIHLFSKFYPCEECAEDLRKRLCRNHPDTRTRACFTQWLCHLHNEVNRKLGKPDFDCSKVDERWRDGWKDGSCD
Calb FLC – affects C. albicans growth with fluconazole. C. albicans CaCi-2 (fluconazole-resistant clinical isolate) + fluconazole, Alamar Blue growth, 48 h. growth inhibition, % (no concentration beside the values). 300,000 tested, 0.57% active;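 active means growth inhibition above about 58% in most replicates, limit read from the data, passing the limit was not always enough; inconclusive means exactly half the replicates above a set limit; inactive means most replicates below a set limit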;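 further: all wells also contain fluconazole at 8 µg/ml as a sub-toxic cotreatment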
PP5 inh – blocks human protein phosphatase 5 activity; inhibition, % at 6.7 µM; purified PP5c, OMFP substrate fluorescence; P53041; 320,000 tested, 0.18% active; AID 1987;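 active means inhibition above the campaign's mean inhibition across all tested compounds plus 3 SD, cut at about 9.5% in these data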
PP1 counter – blocks human PP1-alpha phosphatase, a PP5 counter-screen. inhibition, % at 6.7 µM. purified PP1alpha, OMFP fluorescence. AID 2235. 320,000 tested, 0.9% active. P62136;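 active means inhibition above the mean inhibition of all tested compounds plus 3 SD, computed separately for each screening campaign, cut at about 15% in these data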
Target sequence (P62136 whole entry, looked up): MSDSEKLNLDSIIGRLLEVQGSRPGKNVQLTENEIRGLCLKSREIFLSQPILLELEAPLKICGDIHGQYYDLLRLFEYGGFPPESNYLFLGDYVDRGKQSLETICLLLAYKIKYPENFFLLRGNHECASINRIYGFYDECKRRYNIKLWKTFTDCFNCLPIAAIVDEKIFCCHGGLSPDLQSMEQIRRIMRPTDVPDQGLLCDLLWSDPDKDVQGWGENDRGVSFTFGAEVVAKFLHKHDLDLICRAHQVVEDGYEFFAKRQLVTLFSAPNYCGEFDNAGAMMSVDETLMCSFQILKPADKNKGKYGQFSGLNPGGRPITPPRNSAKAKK
Of the large screens only hits and unclear results are named; the others gave an inactive call. Only some compounds are listed: those with a hit (about 5.4% of all), similar ones and a draw of the others.

Cc1ccc(CSc2nnc(C)c(=O)n2N)cc1	none
Cc1cc(NC(=O)c2ccc(S(=O)(=O)Nc3ccccc3)cc2)no1	ALR H2O2 inh 98
Cc1ccc(C(=O)CC(=O)c2cc(Cl)ccc2O)cc1	none (no result: CSC inhib)
C/C=C/C(=O)OCC(=O)Nc1ccc(SC(F)F)cc1	ALR H2O2 inh 99 (no result: CSC inhib)
COc1cc(-c2cc(=O)c3c(O)c(OC)c(OC)cc3o2)cc(OC)c1O	ALR H2O2 inh 77
CN(C)S(=O)(=O)c1ccc(C(=O)Nc2nnc(SCC(=O)NCC3CCCO3)s2)cc1 (stereo not drawn)	ALR H2O2 inh 94
Cc1ccc(N(C)S(=O)(=O)c2cccc(C(=O)Nc3nnc(C4CC4)s3)c2)cc1	ALR H2O2 inh 95.0
O=C(N/N=C/c1cc(Br)c(O)c(Br)c1)C1CC1	none (no result: ALR H2O2 inh)
Cc1cccn2c(=O)nc(SCC(=O)Nc3cccc4ccccc34)nc12	ALR H2O2 inh 85
COc1ccc(C(=O)Nc2cccc(C(=O)N/N=C/c3ccc(OC)cc3OC)c2)cc1	none (no result: CSC inhib)
O=[N+]([O-])c1ccc(N/N=C/c2c[nH]c3ccccc23)c(S(=O)(=O)Nc2ccc(Cl)cc2)c1	CSC inhib 101
O=C(Nc1ccccc1C(=O)N/N=C/c1ccc(O)cc1)c1ccccc1	ALR H2O2 inh 94
CCN(CC)CCSc1nnc2c3cc(F)ccc3n(Cc3ccccc3)c2n1	none
O=C(COc1ccc(Cl)cc1Cl)N/N=C/CCc1ccccc1	none
Cc1ccc(S(=O)(=O)C2(C(=O)Nc3cccc(F)c3)CC2)cc1	none
CCC(CC)C(=O)Nc1cccc(C(=O)Nc2ccc(S(N)(=O)=O)cc2)c1	none
Cc1ccccc1NS(=O)(=O)c1ccc(C(=O)OCC(=O)NCC(C)C)cc1	none (no result: CSC inhib)
CCc1ccc(Nc2n[n+](-c3ccccc3)c(-c3ccc(C(=O)O)cc3)s2)cc1	none
COc1ccc(NC2CCCN(C(=O)c3ccc(C(C)=O)s3)C2)cc1 (stereo not drawn)	ALR H2O2 inh 92.3
N#C/C(=C(/O)c1ccco1)c1nc2ccccc2s1	none
C=CCn1c(-c2ccc(Cl)cc2)c[nH]c1=S	ALR H2O2 inh 97
CCCN1CC(=O)N2C(c3ccccc3)c3[nH]c4ccccc4c3C[C@H]2C1=O (stereo partly drawn)	none (no result: PP5 inh, PP1 counter)
COc1ccc(CCNC(=O)CN(c2ccc(OC)c(OC)c2)S(=O)(=O)c2ccc(C)cc2)cc1	none (no result: CSC inhib, ALR H2O2 inh)
Nc1c(Cl)cc(-c2csc(N3CCCC3c3nc4cc(Cl)c(Cl)cc4n3CCCO)n2)cc1Cl (stereo not drawn)	none
S=c1[nH]nc(Nc2ccccc2Cl)s1	none (no result: ALR H2O2 inh)
C=CCNC(=S)Nc1ccc(N(C)C)cc1	ALR H2O2 inh 99.0
O=C(N/C(=C/c1ccco1)C(=O)N1CCCCCC1)c1cccs1	ALR H2O2 inh 97, Calb FLC inconclusive
O=c1cc(CN2CCN(c3ccc(F)cc3)CC2)nc2sccn12	ALR H2O2 inh 98 (no result: Calb FLC)
CC(C)(C)n1nc2c(c1NC(=O)c1cc([N+](=O)[O-])ccc1Cl)CS(=O)(=O)C2	none
Oc1ccccc1C1=NCCNC(C(F)(F)F)=C1	none
C=CCSc1nc(O)c(C2OC(=O)c3c2ccc(OC)c3OC)c(=O)n1-c1ccccc1 (stereo not drawn)	ALR H2O2 inh 97
CCOC(=O)Cn1c(=O)oc2cc(S(=O)(=O)Nc3cc(OCC)ccc3OCC)ccc21	none (no result: ALR H2O2 inh, Calb FLC)
COc1ccc(C2c3ccc4ccccc4c3Oc3ncn(Cc4ccco4)c(=N)c32)cc1OC (stereo not drawn)	CSC inhib 80
CN(C)c1ccc(-n2cc3c(=O)n(C)c(=O)n(C)c3c2)cc1	ALR H2O2 inh 99
CCc1c2c(nc3ccc(OC(=O)N4CCC(N5CCCCC5)CC4)cc13)-c1cc3c(c(=O)n1C2)COC(=O)[C@]3(O)CC	CSC inhib 89 (no result: Calb FLC)
CCOc1ccc(CNC(=O)CCCC(=O)n2nc(C)c3ccccc32)cc1	Calb FLC inconclusive (no result: CSC inhib)
CSc1ccccc1C(=O)Nc1cc(C)ccc1C	CSC inhib 78.2
Fc1ccc(COc2ccc(Cl)cc2/C=N/Nc2nc(N3CCCC3)nc(N3CCCC3)n2)cc1	none
Cc1ccc(C(=O)CSc2nc(-c3ccccc3)ccc2C#N)cc1	CSC inhib 84.4
O=S(=O)(Nc1ccc(-c2nnc(SCc3ccc(Cl)cc3)o2)cc1)c1ccccc1	CSC inhib 92
O=C(Nc1cc(Cl)c(O)c(Cl)c1)C1CCCO1 (stereo not drawn)	ALR H2O2 inh 98
N#CCCN(C(=O)CSc1ccc2c(c1)OCCO2)c1ccc(F)cc1	ALR H2O2 inh 98 (no result: CSC inhib)
CCOc1ccc(-n2cnnn2)cc1S(=O)(=O)NCc1ccccc1	none
COc1ccc(/C=N/NC(=O)c2ccccc2O)cc1CN1CCOCC1	none
COc1cc2c(cc1OC)-c1cc3ccc4c(c3c[n+]1CC2)OCO4	none (no result: ALR H2O2 inh)
Cc1c(NC(=O)CCC(=O)N2CCOCC2)c(=O)n(-c2ccccc2)n1C	none
COC(=O)C1C(C(C)C)N(c2ccccc2)OC1(C)O (stereo not drawn)	ALR H2O2 inh 86
CCS(=O)(=O)N1CCC(C(=O)NCc2cc(OC)ccc2OC)CC1	none
N#C/C(=C(/O)COC(=O)c1ccccc1O)c1nc2ccccc2s1	Calb FLC 83
Cc1cc(C)c(OCCCCN2CCNCC2)c(C)c1	CSC inhib 82.1
O=C(NC(=S)Nc1cc([N+](=O)[O-])ccc1O)c1ccc2c(c1)OCO2	none
O=C(c1cccs1)N1CCN(c2ccccc2)CC1	ALR H2O2 inh 98
O=S(=O)(c1cc(O)ccc1O)c1cccc2c(S(=O)(=O)c3cc(O)ccc3O)cccc12	ALR H2O2 inh 93
Cc1ccc(NC(=O)CC(=O)c2ccc([N+](=O)[O-])cc2)cc1S(=O)(=O)Nc1cccc(Cl)c1	PP1 counter 17.1
Cc1ccc(C)c(CSc2nnc(CCN)o2)c1	none
COc1ccc(NC2CCCN(C(=O)c3ccc(C(C)=O)cc3)C2)cc1 (stereo not drawn)	ALR H2O2 inh 98.0 (no result: PP5 inh, PP1 counter)
c1csc(-c2csc3nc(CN4CCOCC4)nc(NCc4ccc5c(c4)OCO5)c23)c1	none
O=C(C1CCCC1)N1CCCC(Nc2ccccc2)C1 (stereo not drawn)	ALR H2O2 inh 99
CCOC(=O)/C(=C\c1cccnc1)C(=O)c1cc(C(C)=O)c(Nc2ccccc2)s1	CSC inhib 97
Cc1ccc(N2CCN(S(=O)(=O)c3nnc(NC(=O)c4ccco4)s3)CC2)cc1	ALR H2O2 inh 97
Cc1ccc(OCC(=O)NNC(=O)C2CSC3(C)CCC(=O)N23)cc1 (stereo not drawn)	none
C[C@@H]1C[C@@H]2OC(=O)[C@]3(C)[C@H]2[C@@H](OC3(C)O)[C@]2(C)C(=O)C=C[C@H]12 (stereo partly drawn)	none
COc1cc(/C=N/Nc2ccc(F)cc2F)cc(OC)c1OC	Calb FLC 125.9
O=C(NC(=S)NNC(=O)c1cccs1)c1ccccc1	ALR H2O2 inh 98.5
Cc1ccc(OCCCN2C(=O)C(=O)c3cccc(C)c32)cc1	PP1 counter 15.5
COc1ccc(-c2ccc3c(N)c(C(=O)c4ccc(OC)c(OC)c4)sc3n2)cc1	none (no result: CSC inhib)
COc1ccc(C(=O)NCCNC(=O)c2cnccn2)cc1OC	none (no result: CSC inhib)
Clc1ccc(NCc2cccnc2)cc1	ALR H2O2 inh 99
Cc1ccsc1/C=N/Nc1nc2ccccc2s1	none (no result: ALR H2O2 inh)
CN(Cc1cc(=O)n2ccsc2n1)C1CCCCC1	none
Cc1ccc(C)c(Cn2c(CO)nc3ccccc32)c1	none
Cc1ccc(-c2nc3c(c(=O)[nH]c(=O)n3CC(C)C)n2CC(C)C)cc1[N+](=O)[O-]	none (no result: ALR H2O2 inh)
Nc1nc(SCC(=O)Nc2ccc([N+](=O)[O-])cc2)n[nH]1	ALR H2O2 inh 97.2
